High-throughput results: PubChem BioAssay, several laboratories
VLA-4 inh – inhibition in a human VLA-4 binding assay; AID 2557; actives 0.2% (n = 330,000); VLA-4 expressing cells, ligand binding flow cytometry; inhibition, % (about 7 µM as worked out from the volumes in the protocol); P13612; in the data active means inhibition above about 50%
Mot1-301 SUMO – SUMOylation pathway inhibition by Mot1-301 growth rescue; S. cerevisiae Mot1-301 growth rescue, ATP luminescence, 38.5C; percent above DMSO median, 100 means doubled; growth rescue, % at 18.8 µM; actives 1% (n = 320,000);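 active means every valid replicate shows activation above 250% relative to neutral control wells; inactive means the rest, any valid replicate at or below 250%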;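 further: OY570 slx delta 5 strain wells were the positive control but not used for scaling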
A1 inh – inhibitors of the anti-apoptotic protein A1, read as caspase activation | MEF A1-2A-BIM cells, Caspase-Glo 3/7 luminescence, 3 h; percent of clofoctol response, vehicle zero | caspase activation, % (concentration not given with the values) | actives 0.066% (n = 330,000) | AID 2462;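 active means over half of replicate activation scores above 10%, or exactly half above 10 with the replicate mean above 10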
Efflux pump mplx – blocks antifungal efflux pumps in multiplex yeast assay | S. cerevisiae Candida pump triplex, Nile Red efflux | inhibition, % at 10 µM | actives 0.44% (n = 330,000) | AID 485275;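 active means plate passing quality check with inhibition over a set limit, or well fluorescence over plate mean plus 4 SD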;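 further: Nile Red retained in pooled yeast measured as flow cytometry median fluorescence; 0% = buffer negative control and 100% = Enniatin B positive control; higher means more Nile Red kept so more efflux inhibition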
AHR act – activates the human aryl hydrocarbon receptor; activation, % at 5 µM; P35869; AHR-responsive luciferase reporter cells, luminescence; actives 2.5% (n = 320,000); in the data active means activation above about 47%;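 further: 0% = vehicle wells and 100% = reference agonist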
Target sequence (P35869 whole entry, looked up): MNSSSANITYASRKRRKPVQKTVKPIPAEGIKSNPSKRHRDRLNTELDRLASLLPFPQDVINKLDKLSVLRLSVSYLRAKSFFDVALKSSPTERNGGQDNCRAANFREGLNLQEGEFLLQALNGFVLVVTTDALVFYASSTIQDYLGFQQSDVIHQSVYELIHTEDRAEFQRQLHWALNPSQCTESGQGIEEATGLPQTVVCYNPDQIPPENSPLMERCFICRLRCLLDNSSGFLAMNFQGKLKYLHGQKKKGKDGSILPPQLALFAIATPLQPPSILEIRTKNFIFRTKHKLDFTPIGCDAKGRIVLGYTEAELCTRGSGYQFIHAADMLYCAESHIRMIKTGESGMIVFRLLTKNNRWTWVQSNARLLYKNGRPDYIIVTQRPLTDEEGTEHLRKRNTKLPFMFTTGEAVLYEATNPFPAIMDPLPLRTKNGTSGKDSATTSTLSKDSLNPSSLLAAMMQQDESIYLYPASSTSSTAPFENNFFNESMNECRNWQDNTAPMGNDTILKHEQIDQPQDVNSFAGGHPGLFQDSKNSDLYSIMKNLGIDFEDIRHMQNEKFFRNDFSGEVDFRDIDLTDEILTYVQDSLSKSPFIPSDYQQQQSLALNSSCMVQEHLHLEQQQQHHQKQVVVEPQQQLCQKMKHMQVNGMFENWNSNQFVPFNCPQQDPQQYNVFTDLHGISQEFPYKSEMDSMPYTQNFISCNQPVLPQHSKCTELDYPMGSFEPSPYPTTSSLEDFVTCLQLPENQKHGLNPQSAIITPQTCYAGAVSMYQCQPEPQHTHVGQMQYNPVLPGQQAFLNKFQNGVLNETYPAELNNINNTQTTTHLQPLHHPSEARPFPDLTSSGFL
ALR H2O2 inh – human ALR oxidase inhibition via reduced H2O2; P55789; purified ALR, DTT oxidation, H2O2 HRP-luminol luminescence; inhibition, % (test concentration not listed); actives 3.8% (n = 290,000);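 active means mean replicate inhibition above about 79%, with every replicate also reaching it, limit read from the data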
An asterisk follows results filed as active. An excerpt weighted towards active compounds, which were near 7.2% of everything screened.

How did Cc1c(/C=N\NC(=O)C2COc3ccccc3O2)c2ccccc2n1C (stereo not drawn) do in these assays?
VLA-4 inh: 30; Mot1-301 SUMO: 12; A1 inh: 0; Efflux pump mplx: 0; AHR act: 51*; ALR H2O2 inh: 6

How did CCN(CC)c1ccc(/C=N/NC(=O)C(O)c2ccccc2)cc1 (stereo not drawn) do in these assays?
VLA-4 inh: 2; Mot1-301 SUMO: 2; A1 inh: 0; Efflux pump mplx: 0; AHR act: 28; ALR H2O2 inh: 100*

Results for COc1cccc(N=c2oc3ccc(OC)cc3cc2-c2nc3ccccc3[nH]2)c1 ?
VLA-4 inh: 2; Mot1-301 SUMO: 15; A1 inh: 0; Efflux pump mplx: 0; AHR act: 53*; ALR H2O2 inh: -8

How did N#Cc1c(-c2ccccc2)nc(SCc2nc(N)nc(N3CCCCC3)n2)[nH]c1=O do in these assays?
VLA-4 inh: -6; Mot1-301 SUMO: 13; A1 inh: 0; Efflux pump mplx: 0; AHR act: -2; ALR H2O2 inh: 97*

What do the screens show for `O=C(Nc1ccc2c(c1)OCO2)c1c[nH]c(=O)n(-c2ccc(F)cc2)c1=O`?
VLA-4 inh: -24; Mot1-301 SUMO: 199; A1 inh: 0; Efflux pump mplx: 0; AHR act: 55*; ALR H2O2 inh: -33

Results for COc1cc(/C=C(\C#N)c2ccccn2)cc(OC)c1O ?
VLA-4 inh: -9; Mot1-301 SUMO: 50; A1 inh: 1; Efflux pump mplx: 0; AHR act: -1; ALR H2O2 inh: 98*

What do the screens show for `Cc1ccccc1-n1c(C)nnc1SC(C)C(=O)NCC1CCCO1` (stereo not drawn)?
VLA-4 inh: 1; Efflux pump mplx: 0; AHR act: -1

How did CCCCN=C(Nc1ccc(Cl)cc1)c1cccnc1 do in these assays?
VLA-4 inh: -6; Mot1-301 SUMO: -3; A1 inh: -1; Efflux pump mplx: 0; AHR act: 88*; ALR H2O2 inh: 2

Results for Cc1oc(-c2ccccc2)nc1CS(=O)CC(=O)O (stereo not drawn) ?
VLA-4 inh: 22; Mot1-301 SUMO: -9; A1 inh: 0; Efflux pump mplx: 0; AHR act: -1

Results for Cc1cc(NC(=O)CSCC(=O)Nc2cccc(S(=O)(=O)N3CCCCCC3)c2)no1 ?
VLA-4 inh: 0; Mot1-301 SUMO: -8; A1 inh: -1; Efflux pump mplx: 0; AHR act: 2; ALR H2O2 inh: -3

Results for C=CCNC(=O)c1onc(CSc2cccc(OCC)c2)c1C(=O)O ?
Mot1-301 SUMO: 6; A1 inh: -1; AHR act: 2; ALR H2O2 inh: 94*

Results for Nc1ccc(-n2cc(-c3ccccc3)[nH]c2=S)cc1 ?
VLA-4 inh: 21; Mot1-301 SUMO: -18; A1 inh: 0; Efflux pump mplx: 0; AHR act: 24; ALR H2O2 inh: 91*

How did Cc1oc(-c2ccc(Cl)cc2)nc1CS(=O)CC(=O)NCCCN1CCN(Cc2ccccc2)CC1 (stereo not drawn) do in these assays?
VLA-4 inh: 25; Mot1-301 SUMO: 2; A1 inh: 0; Efflux pump mplx: 0; AHR act: -6; ALR H2O2 inh: inconclusive

How did CCc1ccc(CN(C)C(=O)C2CCC(=O)N(CCCN3CCCC3=O)C2)cc1 (stereo not drawn) do in these assays?
VLA-4 inh: 15; Mot1-301 SUMO: -12; A1 inh: -1; Efflux pump mplx: 0; AHR act: 0; ALR H2O2 inh: 0

What do the screens show for `CC1=NN(c2ccccc2C(=O)O)C(=O)C1N=Nc1ccccc1` (stereo not drawn)?
VLA-4 inh: 8; Mot1-301 SUMO: -21; A1 inh: -1; Efflux pump mplx: 0; AHR act: 18

How did COC(=O)c1c(NC(=O)c2ccc(N(C)S(=O)(=O)c3ccc(C)cc3)cc2)sc2c1CCCC2 do in these assays?
VLA-4 inh: 9; Mot1-301 SUMO: 15; A1 inh: 1; Efflux pump mplx: 0; AHR act: 2; ALR H2O2 inh: -28

How did CCn1nc(NS(=O)(=O)c2ccccc2)c2cc3cc(C)ccc3nc21 do in these assays?
VLA-4 inh: 3; Mot1-301 SUMO: 18; A1 inh: 0; Efflux pump mplx: 1; AHR act: 46; ALR H2O2 inh: 81*
